Assay results: the supplement of paper PMC12669032

What was measured:
Assay in all cases: growth AUC relative to DMSO control (median of replicates) (fraction); higher = more growth (less inhibition), active = hit call of the paper
Conditions in all cases: 20 µM; 24 h;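 active = AUC reduced over 20% with Padj below 0.05 in at least 2 of 3 replicates; inactive = otherwise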
Akkermansia muciniphila = system: Akkermansia muciniphila
Procedure, shortened: (§1)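 Gut bacterial monocultures were grown anaerobically at 37 °C in mGAM, starting at OD600 0.05, with 20 µM compound (1% DMSO) in round-bottom 96-well plates under pierced gas-permeable seals. OD600 was read hourly for 24 h. Area under the growth curve (minimum OD set to 0) was normalised to the plate median of DMSO controls, or to row and column medians on the industrial chemical plate. The value is the median of three biological replicates grown on separate days.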

Bacteroides caccae = system: Bacteroides caccae
Procedure, shortened: as §1

Bacteroides clarus = system: Bacteroides clarus
Procedure, shortened: as §1

Bacteroides dorei = system: Bacteroides dorei
Procedure, shortened: as §1

Bacteroides stercoris = system: Bacteroides stercoris
Procedure, shortened: as §1

[1] = system: Bacteroides thetaiotaomicron
Procedure, shortened: as §1

Bacteroides uniformis = system: Bacteroides uniformis
Procedure, shortened: as §1

[2] = system: Bifidobacterium longum subsp. longum
Procedure, shortened: as §1

Clostridium difficile = system: Clostridium difficile
Procedure, shortened: as §1

Collinsella aerofaciens = system: Collinsella aerofaciens
Procedure, shortened: as §1

Coprococcus comes = system: Coprococcus comes
Procedure, shortened: as §1

Escherichia coli ED1a = system: Escherichia coli ED1a
Procedure, shortened: as §1

Escherichia coli IAI1 = system: Escherichia coli IAI1
Procedure, shortened: as §1

Eubacterium rectale = system: Eubacterium rectale
Procedure, shortened: as §1

[3] = system: Fusobacterium nucleatum subsp. animalis
Procedure, shortened: as §1

Lactobacillus gasseri = system: Lactobacillus gasseri
Procedure, shortened: as §1

Lactobacillus paracasei = system: Lactobacillus paracasei
Procedure, shortened: as §1

Odoribacter splanchnicus = system: Odoribacter splanchnicus
Procedure, shortened: as §1

[4] = system: Parabacteroides distasonis
Procedure, shortened: as §1

Parabacteroides merdae = system: Parabacteroides merdae
Procedure, shortened: as §1

Measured: growth AUC

CCOP(=S)(OCC)Oc1cnc2ccccc2n1
active: [4] 0.589
inactive: Akkermansia muciniphila 0.881 | Bacteroides caccae 0.925 | Bacteroides clarus 0.94 | Bacteroides dorei 0.993 | Bacteroides stercoris 0.934 | [1] 0.895 | Bacteroides uniformis 0.867 | [2] 0.987 | Clostridium difficile 0.988 | Collinsella aerofaciens 0.992 | Coprococcus comes 0.989 | Escherichia coli ED1a 0.977 | Escherichia coli IAI1 0.977 | Eubacterium rectale 0.91 | [3] 0.995 | Lactobacillus gasseri 0.966 | Lactobacillus paracasei 1.01 | Odoribacter splanchnicus 1.01 | Parabacteroides merdae 0.947

N#Cc1c(Cl)cccc1Cl
inactive: Akkermansia muciniphila 0.866 | Bacteroides caccae 1.03 | Bacteroides clarus 0.979 | Bacteroides dorei 1.04 | Bacteroides stercoris 0.989 | [1] 1 | Bacteroides uniformis 0.922 | [2] 0.898 | Clostridium difficile 1.01 | Collinsella aerofaciens 1.02 | Coprococcus comes 0.994 | Escherichia coli ED1a 0.999 | Escherichia coli IAI1 1.03 | Eubacterium rectale 0.936 | [3] 1.04 | Lactobacillus gasseri 1.17 | Lactobacillus paracasei 0.884 | Odoribacter splanchnicus 1.01 | [4] 1.04 | Parabacteroides merdae 1.01

COc1cnc(OC)n2nc(NS(=O)(=O)c3c(OCC(F)F)cccc3C(F)(F)F)nc12
inactive: Akkermansia muciniphila 0.962 | Bacteroides caccae 1.03 | Bacteroides clarus 1.01 | Bacteroides dorei 0.993 | Bacteroides stercoris 0.991 | [1] 1.01 | Bacteroides uniformis 1.01 | [2] 0.994 | Clostridium difficile 0.993 | Collinsella aerofaciens 0.991 | Coprococcus comes 1.01 | Escherichia coli ED1a 1.01 | Escherichia coli IAI1 1.02 | Eubacterium rectale 0.954 | [3] 0.96 | Lactobacillus gasseri 1.08 | Lactobacillus paracasei 0.965 | Odoribacter splanchnicus 1.01 | [4] 1.01 | Parabacteroides merdae 1.01

CCOP(=S)(OCC)Oc1cc(Cl)c(SC)cc1Cl
inactive: Akkermansia muciniphila 1.01 | Bacteroides caccae 0.997 | Bacteroides clarus 0.979 | Bacteroides dorei 0.999 | Bacteroides stercoris 1.11 | [1] 0.992 | Bacteroides uniformis 0.989 | [2] 0.981 | Clostridium difficile 1.05 | Collinsella aerofaciens 1.01 | Coprococcus comes 1.02 | Escherichia coli ED1a 0.999 | Escherichia coli IAI1 0.977 | Eubacterium rectale 0.897 | [3] 1.03 | Lactobacillus gasseri 0.981 | Lactobacillus paracasei 0.995 | Odoribacter splanchnicus 1.12 | [4] 1.01 | Parabacteroides merdae 0.926

CCOc1cc(C(C)(C)C)ccc1C1COC(c2c(F)cccc2F)=N1 (stereo not given)
inactive: Akkermansia muciniphila 0.955 | Bacteroides caccae 0.941 | Bacteroides clarus 1 | Bacteroides dorei 1.03 | Bacteroides stercoris 1.23 | [1] 0.978 | Bacteroides uniformis 0.958 | [2] 1.02 | Clostridium difficile 0.942 | Collinsella aerofaciens 0.987 | Coprococcus comes 0.996 | Escherichia coli ED1a 0.998 | Escherichia coli IAI1 1.02 | Eubacterium rectale 1 | [3] 1.08 | Lactobacillus gasseri 0.932 | Lactobacillus paracasei 1.01 | Odoribacter splanchnicus 1.04 | [4] 0.891 | Parabacteroides merdae 0.878

O=c1oc2ccccc2c(O)c1C(CC(O)c1ccc(-c2ccc(Br)cc2)cc1)c1ccccc1 (stereo not given)
active: Bacteroides caccae 0.438 | Bacteroides clarus 0.279 | Bacteroides dorei 0.563 | Bacteroides stercoris 0.00869 | [1] 0.733 | Bacteroides uniformis 0.703 | [2] 0.747 | Clostridium difficile 0.327 | Odoribacter splanchnicus 0.167 | [4] 0.516 | Parabacteroides merdae 0.25
inactive: Akkermansia muciniphila 1 | Collinsella aerofaciens 0.941 | Coprococcus comes 0.923 | Escherichia coli ED1a 1 | Escherichia coli IAI1 0.97 | Eubacterium rectale 0.883 | [3] 0.936 | Lactobacillus gasseri 0.801 | Lactobacillus paracasei 0.838

CC(C)=CC1C(C(=O)OCc2coc(Cc3ccccc3)c2)C1(C)C (stereo not given)
inactive: Akkermansia muciniphila 0.878 | Bacteroides caccae 0.995 | Bacteroides clarus 0.943 | Bacteroides dorei 1 | Bacteroides stercoris 0.965 | [1] 0.973 | Bacteroides uniformis 0.988 | [2] 0.899 | Clostridium difficile 1.02 | Collinsella aerofaciens 0.936 | Coprococcus comes 1.01 | Escherichia coli ED1a 0.996 | Escherichia coli IAI1 1.01 | Eubacterium rectale 0.917 | [3] 0.878 | Lactobacillus gasseri 1.06 | Lactobacillus paracasei 1.12 | Odoribacter splanchnicus 0.98 | [4] 1.01 | Parabacteroides merdae 0.944

CC(Cc1ccc(C(C)(C)C)cc1)CN1C[C@@H](C)O[C@@H](C)C1 (stereo not given in full)
inactive: Akkermansia muciniphila 1.04 | Bacteroides caccae 1.03 | Bacteroides clarus 0.974 | Bacteroides dorei 1.01 | Bacteroides stercoris 1.07 | [1] 0.996 | Bacteroides uniformis 1.05 | [2] 0.992 | Clostridium difficile 1.02 | Collinsella aerofaciens 1 | Coprococcus comes 1.03 | Escherichia coli ED1a 1.01 | Escherichia coli IAI1 1.06 | Eubacterium rectale 0.983 | [3] 1.07 | Lactobacillus gasseri 1.06 | Lactobacillus paracasei 1.07 | Odoribacter splanchnicus 1.07 | [4] 0.985 | Parabacteroides merdae 0.999

CCNc1nc(NCC)nc(SC)n1
inactive: Akkermansia muciniphila 1.14 | Bacteroides caccae 0.946 | Bacteroides clarus 1.02 | Bacteroides dorei 0.994 | Bacteroides stercoris 1.26 | [1] 0.955 | Bacteroides uniformis 1 | [2] 1.08 | Clostridium difficile 0.981 | Collinsella aerofaciens 0.996 | Coprococcus comes 0.99 | Escherichia coli ED1a 1.02 | Escherichia coli IAI1 0.99 | Eubacterium rectale 1.02 | [3] 1.06 | Lactobacillus gasseri 1.13 | Lactobacillus paracasei 1.08 | Odoribacter splanchnicus 0.88 | [4] 1.01 | Parabacteroides merdae 1.04

CCCN(CC1CC1)c1c([N+](=O)[O-])cc(C(F)(F)F)cc1[N+](=O)[O-]
inactive: Akkermansia muciniphila 1.35 | Bacteroides caccae 0.93 | Bacteroides clarus 1.03 | Bacteroides dorei 0.953 | Bacteroides stercoris 1.42 | [1] 1 | Bacteroides uniformis 1.03 | [2] 1.03 | Clostridium difficile 0.979 | Collinsella aerofaciens 0.955 | Coprococcus comes 0.995 | Escherichia coli ED1a 1.01 | Escherichia coli IAI1 1.03 | Eubacterium rectale 1 | [3] 1.09 | Lactobacillus gasseri 1.11 | Lactobacillus paracasei 0.977 | Odoribacter splanchnicus 0.943 | [4] 1.03 | Parabacteroides merdae 1.03

CNC(=O)/C(=N/OC)c1ccccc1Oc1ccccc1
inactive: Akkermansia muciniphila 0.883 | Bacteroides caccae 1.01 | Bacteroides clarus 0.972 | Bacteroides dorei 0.982 | Bacteroides stercoris 1.02 | [1] 0.975 | Bacteroides uniformis 0.997 | [2] 0.942 | Clostridium difficile 1 | Collinsella aerofaciens 0.998 | Coprococcus comes 0.989 | Escherichia coli ED1a 1 | Escherichia coli IAI1 0.997 | Eubacterium rectale 0.977 | [3] 0.968 | Lactobacillus gasseri 1.04 | Lactobacillus paracasei 1.05 | Odoribacter splanchnicus 0.992 | [4] 0.995 | Parabacteroides merdae 0.997

Oc1ccc(-c2ccccc2)cc1
inactive: Akkermansia muciniphila 0.809 | Bacteroides caccae 1.03 | Bacteroides clarus 0.948 | Bacteroides dorei 0.991 | Bacteroides stercoris 0.815 | [1] 0.985 | Bacteroides uniformis 0.957 | [2] 0.899 | Clostridium difficile 1.03 | Collinsella aerofaciens 1 | Coprococcus comes 1.01 | Escherichia coli ED1a 0.991 | Escherichia coli IAI1 0.987 | Eubacterium rectale 1 | [3] 0.968 | Lactobacillus gasseri 1.04 | Lactobacillus paracasei 0.693 | Odoribacter splanchnicus 1.09 | [4] 1.02 | Parabacteroides merdae 0.989

CCOP(=S)(OCC)Oc1ccc(S(C)=O)cc1 (stereo not given)
inactive: Akkermansia muciniphila 0.951 | Bacteroides caccae 0.974 | Bacteroides clarus 0.967 | Bacteroides dorei 0.985 | Bacteroides stercoris 0.951 | [1] 0.968 | Bacteroides uniformis 0.993 | [2] 0.97 | Clostridium difficile 0.994 | Collinsella aerofaciens 1.05 | Coprococcus comes 1 | Escherichia coli ED1a 1 | Escherichia coli IAI1 1.01 | Eubacterium rectale 0.878 | [3] 0.998 | Lactobacillus gasseri 1.07 | Lactobacillus paracasei 1 | Odoribacter splanchnicus 0.977 | [4] 1 | Parabacteroides merdae 1

ClC1=C(Cl)C2(Cl)C(CBr)CC1(Cl)C2(Cl)Cl (stereo not given)
inactive: Akkermansia muciniphila 1.02 | Bacteroides caccae 1.04 | Bacteroides clarus 1.02 | Bacteroides dorei 0.999 | Bacteroides stercoris 1.02 | [1] 1.01 | Bacteroides uniformis 0.982 | [2] 1.01 | Clostridium difficile 0.985 | Collinsella aerofaciens 0.957 | Coprococcus comes 0.994 | Escherichia coli ED1a 0.956 | Escherichia coli IAI1 0.986 | Eubacterium rectale 1.01 | [3] 0.969 | Lactobacillus gasseri 0.858 | Lactobacillus paracasei 1.03 | Odoribacter splanchnicus 1.01 | [4] 0.973 | Parabacteroides merdae 0.973

CC(C)(C)c1ccc(CCOc2ncnc3ccccc23)cc1
inactive: Akkermansia muciniphila 1.16 | Bacteroides caccae 0.952 | Bacteroides clarus 0.973 | Bacteroides dorei 0.921 | Bacteroides stercoris 0.872 | [1] 0.975 | Bacteroides uniformis 0.944 | [2] 0.996 | Clostridium difficile 0.98 | Collinsella aerofaciens 0.943 | Coprococcus comes 0.98 | Escherichia coli ED1a 0.976 | Escherichia coli IAI1 0.973 | Eubacterium rectale 0.905 | [3] 0.887 | Lactobacillus gasseri 0.924 | Lactobacillus paracasei 0.942 | Odoribacter splanchnicus 0.834 | Parabacteroides merdae 0.934
active: [4] 0.795
